# Test results as given in the supplement of paper PMC10849652.
# The full data set covers some 7,900 targets. This sample favours those with a hit. About 0.6% of all pairs of compound and target were hits.
# Compound: CC[C@@H]1C(=O)N(C)c2cnc(Nc3ccc(C(=O)N[C@H]4CC[C@H](N5CCN(CC6CC6)CC5)CC4)cc3OC)nc2N1C(C)C [volasertib]
# Test: log2 fold change, soluble protein after heating vs DMSO (PISA); higher = thermal stabilisation; K562 cells, 10 uM, 30 min; active = over 0.2 and 3.5 SD of the protein, either way, in both replicates (recomputed)
# Summary of the method: (§1)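 Values are thermal stability changes relative to control samples and are taken from duplicates. They are stated as log2 fold changes. Before quantification by TMTpro 16plex LC-MS/MS with equalised channel sums, K562 cells at 2×10^6 cells/mL were treated with 10 μM compound for 30 min, heated in aliquots for 3 min across 48°C-58°C, pooled, extracted in PBS with 0.5% NP-40 at 4°C, and centrifuged at 21,000xg for 90 min to give the soluble supernatant.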
# Sequence of UniProt Q14157 (Q14157 whole entry, looked up): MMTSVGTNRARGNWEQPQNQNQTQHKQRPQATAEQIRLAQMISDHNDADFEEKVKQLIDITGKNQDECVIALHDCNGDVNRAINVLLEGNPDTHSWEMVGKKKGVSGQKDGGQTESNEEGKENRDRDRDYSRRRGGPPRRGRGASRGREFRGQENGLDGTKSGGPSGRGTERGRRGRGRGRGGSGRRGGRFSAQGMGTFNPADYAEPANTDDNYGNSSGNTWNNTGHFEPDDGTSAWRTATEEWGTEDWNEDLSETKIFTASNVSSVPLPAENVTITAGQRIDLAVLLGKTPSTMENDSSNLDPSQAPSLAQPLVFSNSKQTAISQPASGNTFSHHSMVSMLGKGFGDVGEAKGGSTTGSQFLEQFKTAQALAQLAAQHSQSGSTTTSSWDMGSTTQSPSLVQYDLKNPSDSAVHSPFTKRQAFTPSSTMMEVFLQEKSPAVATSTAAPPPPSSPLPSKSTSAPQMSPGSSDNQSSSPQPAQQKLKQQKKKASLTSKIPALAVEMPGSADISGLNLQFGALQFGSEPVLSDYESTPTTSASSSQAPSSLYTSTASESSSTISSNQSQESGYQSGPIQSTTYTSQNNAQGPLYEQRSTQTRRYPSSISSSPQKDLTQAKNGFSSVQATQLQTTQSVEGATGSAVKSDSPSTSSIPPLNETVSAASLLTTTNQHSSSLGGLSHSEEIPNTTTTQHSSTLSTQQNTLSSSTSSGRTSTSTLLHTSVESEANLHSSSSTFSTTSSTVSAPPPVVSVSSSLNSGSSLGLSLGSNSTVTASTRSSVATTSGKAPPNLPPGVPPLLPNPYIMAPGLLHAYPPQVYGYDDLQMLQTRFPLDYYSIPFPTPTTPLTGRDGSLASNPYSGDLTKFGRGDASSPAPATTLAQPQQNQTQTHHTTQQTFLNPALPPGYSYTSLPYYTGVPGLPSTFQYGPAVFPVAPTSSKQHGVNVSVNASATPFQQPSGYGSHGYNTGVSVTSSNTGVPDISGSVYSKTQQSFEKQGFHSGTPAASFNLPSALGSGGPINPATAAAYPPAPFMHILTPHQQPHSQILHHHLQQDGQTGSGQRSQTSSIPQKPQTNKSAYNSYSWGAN
# Sequence of UniProt A3KMH1 (A3KMH1 whole entry, looked up): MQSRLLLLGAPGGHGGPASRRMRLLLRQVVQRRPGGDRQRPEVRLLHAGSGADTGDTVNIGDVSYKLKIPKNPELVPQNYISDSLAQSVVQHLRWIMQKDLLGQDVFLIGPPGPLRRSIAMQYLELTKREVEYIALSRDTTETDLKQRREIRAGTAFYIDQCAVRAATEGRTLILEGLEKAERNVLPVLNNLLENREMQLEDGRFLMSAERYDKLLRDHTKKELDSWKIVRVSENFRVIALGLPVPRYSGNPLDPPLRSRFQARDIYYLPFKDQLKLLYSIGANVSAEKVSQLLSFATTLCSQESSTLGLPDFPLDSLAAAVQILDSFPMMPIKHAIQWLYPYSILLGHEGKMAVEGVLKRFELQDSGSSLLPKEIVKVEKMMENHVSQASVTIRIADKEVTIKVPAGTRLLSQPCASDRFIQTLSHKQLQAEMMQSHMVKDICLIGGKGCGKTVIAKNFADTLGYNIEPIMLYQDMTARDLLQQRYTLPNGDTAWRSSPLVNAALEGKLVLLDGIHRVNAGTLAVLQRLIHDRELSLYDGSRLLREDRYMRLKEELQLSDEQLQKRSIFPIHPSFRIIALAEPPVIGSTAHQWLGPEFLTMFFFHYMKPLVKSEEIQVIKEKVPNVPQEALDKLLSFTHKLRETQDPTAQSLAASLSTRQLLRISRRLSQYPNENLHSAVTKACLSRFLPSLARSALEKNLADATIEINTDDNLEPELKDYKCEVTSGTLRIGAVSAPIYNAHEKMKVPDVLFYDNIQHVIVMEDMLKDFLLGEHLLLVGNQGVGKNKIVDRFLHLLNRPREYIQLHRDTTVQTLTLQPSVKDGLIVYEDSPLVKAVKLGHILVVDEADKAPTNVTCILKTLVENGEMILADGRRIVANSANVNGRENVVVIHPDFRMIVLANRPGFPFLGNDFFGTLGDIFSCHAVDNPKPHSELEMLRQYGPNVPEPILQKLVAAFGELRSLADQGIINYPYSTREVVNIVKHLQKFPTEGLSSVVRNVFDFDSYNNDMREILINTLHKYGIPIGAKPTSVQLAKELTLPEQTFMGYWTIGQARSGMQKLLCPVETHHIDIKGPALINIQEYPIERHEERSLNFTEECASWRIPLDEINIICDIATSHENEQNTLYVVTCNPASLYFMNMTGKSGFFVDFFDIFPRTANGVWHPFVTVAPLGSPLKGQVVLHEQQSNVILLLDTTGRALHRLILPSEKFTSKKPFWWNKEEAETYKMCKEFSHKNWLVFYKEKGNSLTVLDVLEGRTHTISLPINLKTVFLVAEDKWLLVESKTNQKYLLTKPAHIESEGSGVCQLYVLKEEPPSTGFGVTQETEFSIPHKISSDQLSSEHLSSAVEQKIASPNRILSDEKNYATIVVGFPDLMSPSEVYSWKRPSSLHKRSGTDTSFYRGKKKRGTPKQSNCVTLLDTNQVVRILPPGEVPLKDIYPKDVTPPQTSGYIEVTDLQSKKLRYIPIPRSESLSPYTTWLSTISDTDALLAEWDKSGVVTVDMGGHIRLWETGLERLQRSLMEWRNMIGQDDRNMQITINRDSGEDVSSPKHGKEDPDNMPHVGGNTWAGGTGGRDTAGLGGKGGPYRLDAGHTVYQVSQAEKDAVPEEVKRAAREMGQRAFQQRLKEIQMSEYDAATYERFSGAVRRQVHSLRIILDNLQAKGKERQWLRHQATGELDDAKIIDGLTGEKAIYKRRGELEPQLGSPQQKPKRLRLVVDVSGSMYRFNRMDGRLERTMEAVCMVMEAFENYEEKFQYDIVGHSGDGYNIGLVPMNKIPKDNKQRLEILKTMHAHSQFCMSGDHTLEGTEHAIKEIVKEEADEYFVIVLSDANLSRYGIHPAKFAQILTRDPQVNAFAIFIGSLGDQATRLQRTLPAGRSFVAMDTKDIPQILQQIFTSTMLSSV
# Sequence of UniProt Q9NQW7 (Q9NQW7 whole entry, looked up): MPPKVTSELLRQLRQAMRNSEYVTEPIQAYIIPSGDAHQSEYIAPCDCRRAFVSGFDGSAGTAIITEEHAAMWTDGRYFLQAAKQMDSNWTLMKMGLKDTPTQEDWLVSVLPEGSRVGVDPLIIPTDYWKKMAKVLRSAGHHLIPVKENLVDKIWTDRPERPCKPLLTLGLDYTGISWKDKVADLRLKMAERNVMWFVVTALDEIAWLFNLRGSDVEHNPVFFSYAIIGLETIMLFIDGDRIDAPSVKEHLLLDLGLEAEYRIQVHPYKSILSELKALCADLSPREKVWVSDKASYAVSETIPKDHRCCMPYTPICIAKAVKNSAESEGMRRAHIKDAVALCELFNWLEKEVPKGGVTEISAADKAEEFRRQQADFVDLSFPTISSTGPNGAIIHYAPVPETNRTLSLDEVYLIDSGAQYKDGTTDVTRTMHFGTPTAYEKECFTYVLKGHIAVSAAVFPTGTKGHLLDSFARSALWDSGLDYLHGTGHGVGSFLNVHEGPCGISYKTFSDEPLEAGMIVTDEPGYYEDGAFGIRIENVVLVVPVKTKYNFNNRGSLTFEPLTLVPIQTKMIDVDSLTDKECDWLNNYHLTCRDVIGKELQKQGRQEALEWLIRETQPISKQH
# Sequence of UniProt Q86UV5 (Q86UV5 whole entry, looked up): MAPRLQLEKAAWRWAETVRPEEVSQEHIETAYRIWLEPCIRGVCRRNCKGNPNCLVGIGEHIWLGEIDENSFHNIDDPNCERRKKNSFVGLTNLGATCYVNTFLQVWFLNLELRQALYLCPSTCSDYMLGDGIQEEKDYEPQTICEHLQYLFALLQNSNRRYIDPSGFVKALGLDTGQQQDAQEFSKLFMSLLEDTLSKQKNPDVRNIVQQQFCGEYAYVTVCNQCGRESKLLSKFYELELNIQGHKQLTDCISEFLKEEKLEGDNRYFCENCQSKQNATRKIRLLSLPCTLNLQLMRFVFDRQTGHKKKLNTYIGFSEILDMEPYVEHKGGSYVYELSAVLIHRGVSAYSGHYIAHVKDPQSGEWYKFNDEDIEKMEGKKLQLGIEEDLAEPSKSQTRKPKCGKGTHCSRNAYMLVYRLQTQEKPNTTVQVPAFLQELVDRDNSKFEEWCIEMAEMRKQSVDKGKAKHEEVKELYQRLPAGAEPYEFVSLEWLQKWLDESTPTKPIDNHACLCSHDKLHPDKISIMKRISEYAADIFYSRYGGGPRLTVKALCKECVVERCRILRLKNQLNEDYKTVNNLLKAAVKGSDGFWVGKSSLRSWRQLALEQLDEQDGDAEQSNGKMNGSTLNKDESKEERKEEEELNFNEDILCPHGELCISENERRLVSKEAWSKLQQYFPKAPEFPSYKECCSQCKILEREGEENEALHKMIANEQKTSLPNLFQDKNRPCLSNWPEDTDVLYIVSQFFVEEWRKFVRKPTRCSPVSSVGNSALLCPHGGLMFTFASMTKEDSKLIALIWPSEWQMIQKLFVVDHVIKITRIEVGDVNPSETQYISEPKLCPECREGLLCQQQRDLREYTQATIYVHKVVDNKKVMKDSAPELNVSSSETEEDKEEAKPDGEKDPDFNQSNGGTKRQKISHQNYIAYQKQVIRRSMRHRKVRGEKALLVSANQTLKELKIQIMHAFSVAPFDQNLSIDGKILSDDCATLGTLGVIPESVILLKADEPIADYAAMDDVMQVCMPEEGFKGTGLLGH
# Sequence of UniProt Q01081 (Q01081 whole entry, looked up): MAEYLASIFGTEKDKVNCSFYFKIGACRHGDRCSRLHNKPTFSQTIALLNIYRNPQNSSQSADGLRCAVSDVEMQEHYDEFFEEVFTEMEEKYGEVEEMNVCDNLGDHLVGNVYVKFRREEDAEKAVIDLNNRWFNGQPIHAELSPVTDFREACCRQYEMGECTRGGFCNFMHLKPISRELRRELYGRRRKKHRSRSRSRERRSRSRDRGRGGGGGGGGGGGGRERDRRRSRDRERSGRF
# Sequence of UniProt Q9UDW1 (Q9UDW1 whole entry, looked up): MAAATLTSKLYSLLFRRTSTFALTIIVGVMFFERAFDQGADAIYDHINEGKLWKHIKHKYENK
# Sequence of UniProt Q8N4H5 (Q8N4H5 whole entry, looked up): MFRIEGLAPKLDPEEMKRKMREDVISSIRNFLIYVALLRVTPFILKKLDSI
row,Target,log2 fold change
1,WDHD1 (UniProt O75717),-0.458 (active)
2,TOMM5 isoform 2 (UniProt Q8N4H5),-0.032 (inactive)
3,WDR41 (UniProt Q9HAD4),-0.282 (active)
4,XPO5 (UniProt Q9HAV4),-0.263 (active)
5,"VARS2, A0A0G2JL52",0.001 (inactive)
6,WNK1 isoform 7 (UniProt Q9H4A3),-0.01 (inactive)
7,TRIM28 (UniProt Q13263),-0.222 (active)
8,WRB (UniProt O00258),0.057 (inactive)
9,UBR2 (UniProt Q8IWV8),-0.104 (inactive)
10,UBE2S (UniProt Q16763),-0.214 (active)
11,VPS13B (UniProt Q7Z7G8),-0.088 (inactive)
12,TRMT10C (UniProt Q7L0Y3),-0.416 (active)
13,XPNPEP3 (UniProt Q9NQH7),0.075 (inactive)
14,TMEM189-UBE2V1 (UniProt I3L0A0),0.056 (inactive)
15,USP15 (UniProt Q9Y4E8),-0.32 (active)
16,VWA8 (UniProt A3KMH1),-0.071 (inactive)
17,TUBAL3 (UniProt A6NHL2),-0.497 (inactive)
18,XPO1 (UniProt O14980),-0.546 (active)

row,Target,log2 fold change
1,U2AF2 (UniProt P26368),-0.231 (active)
2,WDR47 (UniProt O94967),-0.112 (inactive)
3,U2AF1 isoform 2 (UniProt Q01081),-0.57 (active)
4,XPNPEP1 isoform 3 (UniProt Q9NQW7),0.049 (inactive)
5,UBA1 (UniProt P22314),-0.543 (active)
6,WDR4 (UniProt P57081),-0.072 (inactive)
7,VPS35L (UniProt Q7Z3J2),-0.365 (active)
8,UBA6,-0.189 (inactive)
9,UQCR10 (UniProt Q9UDW1),-0.102 (inactive)
10,TRAPPC11 (UniProt Q7Z392),-0.275 (active)
11,TXN2 (UniProt Q99757),0.051 (inactive)
12,UBAP2L isoform 1 (UniProt Q14157),-0.417 (inactive)
13,TMEM208 (UniProt Q9BTX3),-0.208 (inactive)
14,UBAP2L isoform 5 (UniProt Q14157),-0.023 (inactive)
15,TXNIP (UniProt Q9H3M7),0.021 (inactive)
16,VRK2 (UniProt Q86Y07),-0.049 (inactive)
17,WDR61 (UniProt Q9GZS3),0.102 (inactive)
18,USP48 isoform 8 (UniProt Q86UV5),-0.84 (active)

# Compound: CC[C@H](C)N1C=C(C2=C(C=C(C=C21)C3=CN=C(C=C3)N4CCNCC4)C(=O)NCC5=C(C=C(NC5=O)C)C)C
# Test: as above
# Summary of the method: as §1
row,Target,log2 fold change
1,WDHD1 (UniProt O75717),0.079 (inactive)
2,TOMM5 isoform 2 (UniProt Q8N4H5),-0.049 (inactive)
3,WDR41 (UniProt Q9HAD4),-0.056 (inactive)
4,XPO5 (UniProt Q9HAV4),0.063 (inactive)
5,"VARS2, A0A0G2JL52",0.08 (inactive)
6,WNK1 isoform 7 (UniProt Q9H4A3),0.04 (inactive)
7,TRIM28 (UniProt Q13263),0.052 (inactive)
8,WRB (UniProt O00258),-0.071 (inactive)
9,UBR2 (UniProt Q8IWV8),-0.004 (inactive)
10,UBE2S (UniProt Q16763),0.005 (inactive)
11,VPS13B (UniProt Q7Z7G8),0.004 (inactive)
12,TRMT10C (UniProt Q7L0Y3),0.07 (inactive)
13,XPNPEP3 (UniProt Q9NQH7),0.069 (inactive)
14,TMEM189-UBE2V1 (UniProt I3L0A0),-0.137 (inactive)
15,USP15 (UniProt Q9Y4E8),0.066 (inactive)
16,VWA8 (UniProt A3KMH1),0.048 (inactive)
17,TUBAL3 (UniProt A6NHL2),-0.052 (inactive)
18,XPO1 (UniProt O14980),0.085 (inactive)

row,Target,log2 fold change
1,U2AF2 (UniProt P26368),0.039 (inactive)
2,WDR47 (UniProt O94967),-0.02 (inactive)
3,U2AF1 isoform 2 (UniProt Q01081),0.051 (inactive)
4,XPNPEP1 isoform 3 (UniProt Q9NQW7),0.018 (inactive)
5,UBA1 (UniProt P22314),0.133 (inactive)
6,WDR4 (UniProt P57081),0.025 (inactive)
7,VPS35L (UniProt Q7Z3J2),-0.038 (inactive)
8,UBA6,0.057 (inactive)
9,UQCR10 (UniProt Q9UDW1),-0.031 (inactive)
10,TRAPPC11 (UniProt Q7Z392),0.015 (inactive)
11,TXN2 (UniProt Q99757),-0.029 (inactive)
12,UBAP2L isoform 1 (UniProt Q14157),0.046 (inactive)
13,TMEM208 (UniProt Q9BTX3),-0.048 (inactive)
14,UBAP2L isoform 5 (UniProt Q14157),-0.02 (inactive)
15,TXNIP (UniProt Q9H3M7),0.053 (inactive)
16,VRK2 (UniProt Q86Y07),0.054 (inactive)
17,WDR61 (UniProt Q9GZS3),0.035 (inactive)
18,USP48 isoform 8 (UniProt Q86UV5),0.144 (inactive)
